Screens (PubChem BioAssay)
Hits are enriched below; roughly 1.5% of the tested compounds scored in any of these assays.
PABP1 MLLE inh = inhibitors of PABP1 MLLE–PAM2 peptide binding, primary screen, biochemical, fluorescence polarization, FITC-PAM2, GST-MLLE. 360,000 compounds, 0.36% hits. inhibition, % at 20 µM. Polyadenylate-binding protein 1 (Homo sapiens), P11940; in the data active = inhibition above about 35%, passing the limit was not always enough
PABP polyA inh = PABP poly(A) RNA binding inhibitors, primary screen, biochemical, fluorescence polarization, uHTS; AID 2014, 2009; 290,000 compounds, 1% hits; calls only at 35 µM; Polyadenylate-binding protein 1 (Homo sapiens), P11940;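 also: calls also rest on retests at 20 µM and on dose response follow-up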
eIF4H inh = human eIF4H binding inhibitors, primary screen, translation initiation inhibitor project, biochemical, uHTS, fluorescence polarization; Eukaryotic translation initiation factor 4H (Homo sapiens), Q15056; eIF4H fluorescence polarization binding assay; inhibition, % at 35 µM; 290,000 compounds, 0.94% hits; AID 2012, 2009;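 also: calls also rest on retests at 20 µM and on dose response follow-up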
eIF4E 4G PPI = eIF4E–eIF4G protein interaction inhibitors, primary screen, biochemical, uHTS, TR-FRET, eIF4GI fragment; Eukaryotic translation initiation factor 4E (Mus musculus) + Eukaryotic translation …; TR-FRET eIF4E-eIF4GI(517-606) binding, 2 h; inhibition, % at 21.7 µM; 220,000 compounds, 0.37% hits;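 active = inhibition above about 30%, limit read from the data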
A number is an active result; – = inactive; ? = inconclusive; · = not tested or not shown; + = active, no number. Unless noted, no rule for the calls is given here.

SMILES	PABP1 MLLE inh	PABP polyA inh	eIF4H inh	eIF4E 4G PPI
Cn1c(SCc2nnc(-c3ccccc3)o2)nc2ccccc21	–	–	–	–
CN1N=C(N)c2cn(C3OC(COP(=O)(O)O)C(O)C3O)c3ncnc1c23 (configuration not stated)	50.9	·	·	·
Cc1c2c(=O)n(-c3nc4ccccc4s3)nc-2cc(O)n1Cc1ccccc1	–	+	60	32
N#C/C(=C/c1cn(-c2ccccc2)nc1-c1cccc(OCc2ccc(F)cc2)c1)C(=O)NCCCn1ccnc1	–	–	–	–
COc1ccc(C(O)c2ncc(-c3ccccc3Cl)[nH]2)cc1 (configuration not stated)	–	·	·	·
CCN(CC)S(=O)(=O)c1ccc2c(c1)nc(SCn1nnc3ccccc3c1=O)n2CC	43	–	–	–
NC(=O)CSc1nc(C23CC4CC(CC(C4)C2)C3)nc2ccccc12	–	+	–	–
O=C1NN(c2ccccc2)C(=O)/C1=C\c1ccc(-c2cc([N+](=O)[O-])ccc2O)o1	–	+	92	–
S=C(NC1CCCCC1)N1CCn2cccc2C1c1ccncc1 (configuration not stated)	–	+	70	–
COCCN=c1scc(-c2ccc3c(c2)NC(=O)CO3)n1/N=C(\C)c1ccc(O)cc1	–	+	–	–
CN(C)c1nc(N2CCN(c3ccc(F)cc3)CC2)c(C#N)c(=O)o1	–	–	–	–
COCCn1c(C)cc(/C=C2\NC(=S)N(C)C2=O)c1C	–	+	–	–
CC(C)(C)OC(=O)NCCCCCNC(=O)c1[nH]cnc1C(=O)N[C@@H](Cc1ccccc1)C(=O)OCc1ccccc1	–	+	109	–
Cn1nnc2c(C(N)=O)ncn2c1=O	39	–	–	–
CC(C)(C)NC1=NCCNC(c2ccccc2)=C1	–	·	·	·
CC(=O)c1cccc(S(=O)(=O)NC2CCSc3ccccc32)c1 (configuration not stated)	47.1	–	–	·
COc1ccc(/C=C/C(=O)Nc2cc(S(=O)(=O)N3CCOCC3)ccc2N2CCCC2)cc1OC	–	–	–	–
O=C(CN1C(=O)/C(=C/c2ccco2)SC1=S)Nc1ccc(O)c(C(=O)O)c1	–	+	81.2	·
CCOC(=O)c1ccc(NC(=O)CSC(=S)N2CCOCC2)cc1	–	–	–	–
O=[N+]([O-])c1ccccc1C1Nc2cccc3cccc(c23)N1	–	–	–	–
O=C(/C=C/c1ccc(F)cc1)c1cc(Br)ccc1O	–	–	–	–
COc1cccc(NC(=O)Nc2ccncc2)c1	–	–	–	–
CN(CCOc1ccccc1)Cc1ccccc1	–	·	·	·
COc1ccc(C(CC(=O)N2CCCCC2)c2c(OC)cc(OC)c3c(-c4ccccc4)cc(=O)oc23)cc1 (configuration not stated)	–	·	·	–
CCOC(=O)C1C(C(=O)OCC)C2C(=O)C3C(C(=O)OCC)C(C(=O)OCC)C3C(=O)C12 (configuration not stated)	–	·	·	·
SMILES	PABP1 MLLE inh	PABP polyA inh	eIF4H inh	eIF4E 4G PPI
O=C(O)CCCNc1cc(N2CCN(C(=O)c3ccco3)CC2)c2noc3c2c1C(=O)c1ccccc1-3	–	?	?	·
O=[N+]([O-])c1ccc(/C=[N+](\[O-])[C@@H]2CCCC[C@@H]2/[N+]([O-])=C/c2ccc([N+](=O)[O-])o2)o1	–	+	81.0	·
Cc1cc(=O)oc2cc(OCc3ccc(C(=O)OCC(=O)NC4CCS(=O)(=O)C4)cc3)ccc12 (configuration not stated)	–	+	99	–
CCOc1ccc2[nH]c(=O)c(C(c3nnnn3Cc3ccco3)N3CCC(C)CC3)cc2c1 (configuration not stated)	–	+	50	–
COCOCCn1cc(CN2CCS(=O)(=O)N(Cc3ccc(-c4ccc(F)cc4)cc3)C(C(C)C)C2=O)nn1 (configuration not stated)	–	·	·	·
Oc1cccc(/C=N/Nc2cc(N3CCCC3)nc(N3CCCC3)n2)c1	–	–	29.1	–
CCn1c(C)nc2cc(C(=O)NNC(=S)Nc3ccccc3)ccc21	–	–	–	–
CCC1=NN2C(=N)/C(=C/c3c(C)nn(-c4ccccc4)c3Cl)C(=O)N=C2S1	–	+	74.4	–
CN(C)c1nc2n(c(=O)n1)C(C#N)CS2 (configuration not stated)	39.7	–	–	–
COc1ccc(/C=C2\SC(=O)N(CCCC(=O)Nc3ccc(C(=O)O)cc3)C2=O)cc1	–	·	·	·
